Experimental data reported in ChEMBL document CHEMBL3988442, “University of Dundee, Small-Polar-MMV Screening Library” (2021).
For some of these results: Results with a measured potency or affinity are listed apart.

Tests used:
Design in all cases: scale not given: direction of the effect not stated beside the values
[1] = target: Protein translocase subunit SecA (Escherichia coli (strain K12)) (UniProt P10408); test: Assay to Identify E. coli SecA ATPase Inhibitors; type: functional; details: 30 µM
Chain of Protein translocase subunit SecA (Escherichia coli (strain K12)) (P10408 whole entry): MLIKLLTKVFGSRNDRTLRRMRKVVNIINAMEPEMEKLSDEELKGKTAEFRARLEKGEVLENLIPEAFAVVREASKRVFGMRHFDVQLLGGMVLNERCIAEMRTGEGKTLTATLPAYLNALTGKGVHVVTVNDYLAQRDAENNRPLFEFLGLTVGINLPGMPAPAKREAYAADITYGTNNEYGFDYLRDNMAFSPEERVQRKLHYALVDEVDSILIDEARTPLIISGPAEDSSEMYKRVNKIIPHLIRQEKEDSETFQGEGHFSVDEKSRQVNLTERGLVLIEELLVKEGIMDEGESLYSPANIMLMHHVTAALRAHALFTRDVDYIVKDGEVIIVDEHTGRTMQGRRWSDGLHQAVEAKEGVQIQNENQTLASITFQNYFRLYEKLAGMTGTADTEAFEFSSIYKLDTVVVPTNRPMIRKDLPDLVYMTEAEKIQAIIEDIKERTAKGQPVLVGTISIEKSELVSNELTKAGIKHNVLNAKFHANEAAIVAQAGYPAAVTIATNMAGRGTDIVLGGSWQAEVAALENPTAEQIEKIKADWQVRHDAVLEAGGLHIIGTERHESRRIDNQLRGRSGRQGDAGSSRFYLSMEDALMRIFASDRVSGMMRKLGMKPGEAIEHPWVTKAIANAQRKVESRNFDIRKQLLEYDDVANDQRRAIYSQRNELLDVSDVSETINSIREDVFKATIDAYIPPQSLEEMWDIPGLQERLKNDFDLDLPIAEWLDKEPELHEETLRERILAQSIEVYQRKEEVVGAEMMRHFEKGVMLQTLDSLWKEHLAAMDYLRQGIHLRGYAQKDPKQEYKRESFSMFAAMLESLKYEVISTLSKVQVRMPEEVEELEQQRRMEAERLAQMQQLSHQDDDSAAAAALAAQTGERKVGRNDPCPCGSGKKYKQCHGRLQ

[2] = target: T1, Ubiquitin-activating enzyme e1, putative (Leishmania donovani (strain BPK282A1)) (UniProt E9BSI1); test: Leishmania donovani Ubiquitin Activating Enzyme (LdE1); type: functional; details: 30 µM
T1 sequence (whole entry): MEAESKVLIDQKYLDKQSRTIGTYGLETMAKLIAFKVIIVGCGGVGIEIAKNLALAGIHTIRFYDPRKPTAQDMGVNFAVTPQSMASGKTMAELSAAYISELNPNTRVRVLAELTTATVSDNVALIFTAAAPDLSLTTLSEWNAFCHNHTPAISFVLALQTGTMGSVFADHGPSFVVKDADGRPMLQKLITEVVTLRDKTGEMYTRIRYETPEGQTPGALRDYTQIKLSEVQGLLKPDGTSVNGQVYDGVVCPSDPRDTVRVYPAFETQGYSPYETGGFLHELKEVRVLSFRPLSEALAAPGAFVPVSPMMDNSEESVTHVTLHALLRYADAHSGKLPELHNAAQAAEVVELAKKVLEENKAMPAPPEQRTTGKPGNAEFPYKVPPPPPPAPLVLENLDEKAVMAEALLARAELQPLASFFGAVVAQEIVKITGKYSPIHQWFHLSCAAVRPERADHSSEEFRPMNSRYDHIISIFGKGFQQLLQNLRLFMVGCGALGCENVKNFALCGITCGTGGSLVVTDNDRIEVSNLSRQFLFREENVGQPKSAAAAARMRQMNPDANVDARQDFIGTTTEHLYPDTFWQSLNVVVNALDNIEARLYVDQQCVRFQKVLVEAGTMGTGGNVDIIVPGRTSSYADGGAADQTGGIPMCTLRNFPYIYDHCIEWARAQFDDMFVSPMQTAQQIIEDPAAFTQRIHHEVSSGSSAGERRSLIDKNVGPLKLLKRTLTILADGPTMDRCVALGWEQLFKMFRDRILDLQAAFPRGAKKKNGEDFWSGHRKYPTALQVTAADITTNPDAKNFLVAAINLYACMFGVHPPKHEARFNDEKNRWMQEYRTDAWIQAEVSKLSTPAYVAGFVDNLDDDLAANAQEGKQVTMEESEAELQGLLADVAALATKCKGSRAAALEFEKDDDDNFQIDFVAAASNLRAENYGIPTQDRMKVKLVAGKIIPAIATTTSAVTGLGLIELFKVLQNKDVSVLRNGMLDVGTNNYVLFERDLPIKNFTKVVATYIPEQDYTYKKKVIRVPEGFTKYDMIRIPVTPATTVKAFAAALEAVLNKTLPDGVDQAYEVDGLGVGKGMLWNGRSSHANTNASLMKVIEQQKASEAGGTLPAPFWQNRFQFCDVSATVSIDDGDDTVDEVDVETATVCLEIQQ

[3] = target: AMP-activated protein kinase, AMPK (Homo sapiens) (UniProt P54646+O43741+P54619+Q9UGJ0+Q9Y478+Q13131+Q9UGI9); test: AMP-dependent Kinase enzyme assay. An in vitro enzyme assay that detects ADP turnover that is directly proportional to AMPK activity. This uses naive AMPK that is activated during the assay with MK-8722; type: functional; details: 30 µM
[4] = target: Sialic acid-binding Ig-like lectin 9 (Homo sapiens) (UniProt Q9Y336); test: Hs-Siglec9 ALPHAscreen SOP 20170721; details: 10 µM
Chain of Sialic acid-binding Ig-like lectin 9 (Homo sapiens) (Q9Y336 whole entry): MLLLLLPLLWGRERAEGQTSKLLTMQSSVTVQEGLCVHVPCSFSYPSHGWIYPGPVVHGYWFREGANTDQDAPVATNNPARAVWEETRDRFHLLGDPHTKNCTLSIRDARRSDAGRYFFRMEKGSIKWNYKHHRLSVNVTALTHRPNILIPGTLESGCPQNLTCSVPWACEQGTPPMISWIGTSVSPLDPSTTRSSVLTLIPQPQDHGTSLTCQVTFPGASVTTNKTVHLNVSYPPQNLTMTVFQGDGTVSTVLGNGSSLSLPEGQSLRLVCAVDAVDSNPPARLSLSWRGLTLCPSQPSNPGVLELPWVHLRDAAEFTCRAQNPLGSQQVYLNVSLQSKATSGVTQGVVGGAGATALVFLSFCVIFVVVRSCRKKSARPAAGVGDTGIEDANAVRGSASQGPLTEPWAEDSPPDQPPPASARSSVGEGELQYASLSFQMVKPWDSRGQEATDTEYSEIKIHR

[5] = system: Trypanosoma cruzi; test: Trypanosoma cruzi phosphomannomutase and mannose-1-phosphate guanylyltransferase assay; type: functional; details: 10 µM
[6] = target: T2, Arginase-2, mitochondrial (Homo sapiens) (UniProt P78540); test: in vitro enzyme assay to detect the production of urea directly proportional to the activity of Arginase II; type: functional; details: 33.3 µM; further: in the data most compounds retested in dose-response had high values
T2 sequence (whole entry): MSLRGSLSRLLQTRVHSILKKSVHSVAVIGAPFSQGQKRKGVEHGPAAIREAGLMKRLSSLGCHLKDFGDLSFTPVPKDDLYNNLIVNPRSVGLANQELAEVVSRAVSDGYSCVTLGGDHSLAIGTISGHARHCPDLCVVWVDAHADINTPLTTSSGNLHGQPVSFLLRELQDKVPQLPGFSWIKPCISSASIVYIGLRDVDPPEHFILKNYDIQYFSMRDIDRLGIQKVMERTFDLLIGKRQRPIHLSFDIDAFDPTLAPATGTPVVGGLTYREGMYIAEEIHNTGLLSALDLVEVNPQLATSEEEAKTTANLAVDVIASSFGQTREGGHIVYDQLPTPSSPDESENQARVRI

[7] = target: T3, Proteasome subunit beta (Trypanosoma cruzi) (UniProt O96673); test: Trypanosoma cruzi proteasome chymotrypsin-like activity (TcProtChymo) assay.; further: in the data most compounds retested in dose-response had high values; type: functional; details: 9.37 µM
T3 sequence (whole entry): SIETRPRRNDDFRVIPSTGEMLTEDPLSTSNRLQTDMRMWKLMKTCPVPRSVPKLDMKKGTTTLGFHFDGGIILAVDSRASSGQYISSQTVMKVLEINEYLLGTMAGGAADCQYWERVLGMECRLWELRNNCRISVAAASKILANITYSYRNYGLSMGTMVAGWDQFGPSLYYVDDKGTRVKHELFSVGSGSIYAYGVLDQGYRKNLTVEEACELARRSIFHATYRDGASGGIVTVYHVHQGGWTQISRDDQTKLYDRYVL

[8] = organism: Homo sapiens; test: To identify inhibition of the IFN signalling (Jak-Stat) pathway via expression of an eGFP reporter gene under the control of an IFN-stimulated response element (ISRE) containing MxA promoter.; type: functional; details: 30 µM
[9] = target: T4, Tyrosyl-tRNA synthetase, putative (Trypanosoma cruzi (strain CL Brener)) (UniProt Q4DSP6); test: Trypanosoma cruzi tyrosyl tRNA synthetase (TcYRS) _High Tyrosine SOP; type: functional; details: 30 µM; further: in the data most compounds retested in dose-response had high values
T4 sequence (whole entry): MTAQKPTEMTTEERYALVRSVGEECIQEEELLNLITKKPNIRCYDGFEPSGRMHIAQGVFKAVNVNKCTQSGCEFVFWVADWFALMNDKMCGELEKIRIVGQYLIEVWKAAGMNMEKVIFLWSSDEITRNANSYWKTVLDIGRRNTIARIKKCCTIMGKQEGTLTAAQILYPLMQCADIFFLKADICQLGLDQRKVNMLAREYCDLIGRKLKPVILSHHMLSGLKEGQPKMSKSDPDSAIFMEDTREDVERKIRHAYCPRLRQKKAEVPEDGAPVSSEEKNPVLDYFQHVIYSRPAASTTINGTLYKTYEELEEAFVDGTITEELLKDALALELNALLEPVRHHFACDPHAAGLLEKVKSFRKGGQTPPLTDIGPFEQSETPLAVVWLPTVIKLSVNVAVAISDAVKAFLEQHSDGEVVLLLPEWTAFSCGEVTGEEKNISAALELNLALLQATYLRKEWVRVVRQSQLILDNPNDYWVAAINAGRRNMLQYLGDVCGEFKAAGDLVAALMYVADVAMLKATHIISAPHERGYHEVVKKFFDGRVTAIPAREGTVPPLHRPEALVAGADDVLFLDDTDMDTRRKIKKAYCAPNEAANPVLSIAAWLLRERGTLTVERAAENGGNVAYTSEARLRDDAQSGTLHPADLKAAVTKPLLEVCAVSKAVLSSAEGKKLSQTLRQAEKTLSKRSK

[10] = target: T4, Tyrosyl-tRNA synthetase, putative (Trypanosoma cruzi (strain CL Brener)); test: Trypanosoma cruzi tyrosyl tRNA synthetase (TcYRS) SOP; type: functional; details: 30 µM
[11] = target: Chromo domain-containing protein 1 (Saccharomyces cerevisiae (strain ATCC 204508 / S288c) (Baker's yeast)) (UniProt P32657); test: ScCHD-1 Enzyme Inhibition Assay; type: functional; details: 30 µM; further: in the data most compounds retested in dose-response had high values
Chain of Chromo domain-containing protein 1 (Saccharomyces cerevisiae (strain ATCC 204508 / S288c) (Baker's yeast)) (P32657 whole entry, the tested form may be a part): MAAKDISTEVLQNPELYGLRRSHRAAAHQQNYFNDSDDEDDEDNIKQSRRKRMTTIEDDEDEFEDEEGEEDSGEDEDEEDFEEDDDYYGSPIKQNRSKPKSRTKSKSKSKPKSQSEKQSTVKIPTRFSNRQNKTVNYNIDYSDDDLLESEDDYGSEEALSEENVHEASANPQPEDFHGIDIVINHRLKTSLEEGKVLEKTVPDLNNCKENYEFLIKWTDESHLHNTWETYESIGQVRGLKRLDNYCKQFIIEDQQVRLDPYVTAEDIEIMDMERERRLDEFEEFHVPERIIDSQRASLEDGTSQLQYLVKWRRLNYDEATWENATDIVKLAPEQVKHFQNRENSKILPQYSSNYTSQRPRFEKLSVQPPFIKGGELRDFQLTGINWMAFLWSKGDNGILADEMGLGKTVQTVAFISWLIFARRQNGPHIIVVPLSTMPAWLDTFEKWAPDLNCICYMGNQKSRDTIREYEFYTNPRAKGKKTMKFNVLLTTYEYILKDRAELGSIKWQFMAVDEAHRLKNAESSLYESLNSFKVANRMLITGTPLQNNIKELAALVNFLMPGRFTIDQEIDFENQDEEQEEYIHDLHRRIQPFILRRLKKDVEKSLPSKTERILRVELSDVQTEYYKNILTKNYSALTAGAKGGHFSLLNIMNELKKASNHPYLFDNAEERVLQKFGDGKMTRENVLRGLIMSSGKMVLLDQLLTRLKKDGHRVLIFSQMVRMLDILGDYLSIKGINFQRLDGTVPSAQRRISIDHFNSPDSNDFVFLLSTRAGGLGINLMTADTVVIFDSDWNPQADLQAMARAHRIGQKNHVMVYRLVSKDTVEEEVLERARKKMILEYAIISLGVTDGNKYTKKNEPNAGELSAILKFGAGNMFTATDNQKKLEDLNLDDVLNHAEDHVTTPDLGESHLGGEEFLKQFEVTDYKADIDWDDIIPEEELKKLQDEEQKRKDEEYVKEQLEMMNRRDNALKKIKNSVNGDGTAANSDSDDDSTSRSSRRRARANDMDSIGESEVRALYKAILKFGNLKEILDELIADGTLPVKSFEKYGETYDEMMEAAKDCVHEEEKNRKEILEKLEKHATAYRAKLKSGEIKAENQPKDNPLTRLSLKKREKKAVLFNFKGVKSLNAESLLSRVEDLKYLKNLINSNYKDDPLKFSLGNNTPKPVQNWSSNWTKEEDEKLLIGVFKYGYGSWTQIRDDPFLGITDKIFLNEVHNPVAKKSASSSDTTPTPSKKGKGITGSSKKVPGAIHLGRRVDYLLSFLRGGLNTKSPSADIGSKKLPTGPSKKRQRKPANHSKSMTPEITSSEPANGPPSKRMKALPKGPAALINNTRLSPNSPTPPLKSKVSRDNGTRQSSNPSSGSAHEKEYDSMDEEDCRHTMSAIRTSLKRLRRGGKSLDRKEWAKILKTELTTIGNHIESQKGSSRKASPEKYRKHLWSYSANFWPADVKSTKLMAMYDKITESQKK

Row | Structure (SMILES) | Percent Effect [1] | Percent Effect [2] | Percent Effect [3] | Percent Effect [4] | Percent Effect [5] | Percent Effect [6] | Percent Effect [7] | Percent Effect [8] | Percent Effect [9] | Percent Effect [10] | Percent Effect [11]
1 | Cc1nc(C)n(C2CCCN(C(=O)CCc3ccncc3)C2)n1 (stereo unspecified) | -5.25% | 16.2% | 0.169% | 8.78% | 2.34% | 4.17% | 6.34% | 0.916% | 12.9% | 11% | -8.81%
2 | COc1ccc(-n2ccc(C(=O)NCCN3CCCCC3C)n2)cc1 (stereo unspecified) | -5.51% | -8.11% | -13.2% | 18.1% | 4.62% | -6.01% | 1.62% | -11.9% | 1.48% | 16.1% | -12.9%
3 | Cc1nc(CN2CCN(C(=O)c3cc(C4CC4)on3)CC2)cs1 | -6.45% | 13% | 2.57% | 3.64% | -0.686% | 5.68% | 4.45% | -4.72% | 4.76% | 18.8% | -6%
4 | O=C(c1n[nH]c(=O)c2ccccc12)N1CCCCC1c1ccn[nH]1 (stereo unspecified) | -1.96% | 1.35% | 14.9% | -7.74% | -5.53% | -8.12% | 1.72% | 0.863% | 4.3% | 6.49% | -5.69%
5 | Cc1ccc(-n2nnc(C(=O)Nc3cc(C)nn3C)c2C2CC2)cc1 | -8.29% | 5.41% | 1.63% | -1.73% | -3.99% | 1.66% | 8.98% | 33.1% | 3.96% | 1.22% | 1%
6 | Cc1ccc(CN2C[C@@H]3COC[C@H](C(=O)N4CCCCO4)[C@@H]3C2)o1 | -1.82% | 13.3% | 7.57% | 2.5% | 1.57% | -1.17% | 4.32% | 0.512% | 7.45% | 19.2% | -3.93%
7 | Cc1noc(C)c1CNCC1CCN(CC(O)c2ccccc2)CC1 (stereo unspecified) | -1.37% | 11.4% | -4.26% | 6.03% | -1.54% | -1.5% | 9.09% | -17.5% | 4.17% | 17.7% | -18%
8 | Cc1cc(N2CCN(Cc3ccc(-c4cc[nH]n4)o3)CC2)cc(C)n1 | -5.81% | 13.3% | -25.4% | 33.9% | 10.2% | 10.9% | 12.7% | 9.15% | 3.83% | 13.6% | -5.59%
9 | O=C(NCCc1ccsc1)Nc1cccnc1N1CCCC1 | -3.39% | 26.3% | -28.7% | 0.502% | 3.64% | -2.88% | 11.2% | -10.3% | 8.37% | 35.8% | -9.48%
10 | Cc1noc(C2CCC3(CCN(C(=O)C4=CCCCC4)CC3)O2)n1 (stereo unspecified) | -7.11% | 10.8% | -5.86% | 30.2% | 3.42% | 3.23% | 8.67% | 3.52% | 8.6% | 16.1% | -7.09%
11 | Cc1ncoc1C(=O)N1C[C@H]2CCC[C@@]2(COCC2CCOCC2)C1 | -3.5% | 0% | 4.71% | -0.295% | 1.66% | 1.59% | 22.3% | -6.69% | 2.16% | 7.69% | 5.48%
